Assay results taken from the supplement of paper PMC12669032.
Values without a mark were called inactive.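 Rule for the calls: active = AUC reduced over 20% with Padj below 0.05 in at least 2 of 3 replicates; inactive = otherwise.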

Experiments:
Experiment in all cases: growth AUC relative to DMSO control (median of replicates) (fraction); higher = more growth (less inhibition), active = hit call of the paper
Conditions in all cases: 20 µM; 24 h
[1] = tested on: Akkermansia muciniphila
In short: (§1)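 Hourly OD600 readings over 24 h tracked anaerobic gut bacterial monocultures grown at 37 °C in mGAM from OD600 0.05 with 20 µM compound (1% DMSO). After the minimum OD was set to 0, area under the growth curve was normalised to the plate median of solvent-only wells, or to row and column medians on the industrial chemical plate. Values are medians of three biological replicates grown on separate days.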

[2] = tested on: Bacteroides caccae
In short: as §1

[3] = tested on: Bacteroides clarus
In short: as §1

[4] = tested on: Bacteroides dorei
In short: as §1

[5] = tested on: Bacteroides stercoris
In short: as §1

[6] = tested on: Bacteroides thetaiotaomicron
In short: as §1

[7] = tested on: Bacteroides uniformis
In short: as §1

[8] = tested on: Bifidobacterium longum subsp. longum
In short: as §1

[9] = tested on: Clostridium difficile
In short: as §1

[10] = tested on: Collinsella aerofaciens
In short: as §1

[11] = tested on: Coprococcus comes
In short: as §1

[12] = tested on: Escherichia coli ED1a
In short: as §1

[13] = tested on: Escherichia coli IAI1
In short: as §1

[14] = tested on: Eubacterium rectale
In short: as §1

[15] = tested on: Fusobacterium nucleatum subsp. animalis
In short: as §1

[16] = tested on: Lactobacillus gasseri
In short: as §1

[17] = tested on: Lactobacillus paracasei
In short: as §1

[18] = tested on: Odoribacter splanchnicus
In short: as §1

[19] = tested on: Parabacteroides distasonis
In short: as §1

[20] = tested on: Parabacteroides merdae
In short: as §1

SMILES	growth AUC [1]	growth AUC [2]	growth AUC [3]	growth AUC [4]	growth AUC [5]	growth AUC [6]	growth AUC [7]	growth AUC [8]	growth AUC [9]	growth AUC [10]	growth AUC [11]	growth AUC [12]	growth AUC [13]	growth AUC [14]	growth AUC [15]	growth AUC [16]	growth AUC [17]	growth AUC [18]	growth AUC [19]	growth AUC [20]
COc1cccc(N(C)C(=S)Oc2cccc(C(C)(C)C)c2)n1	0.871	0.93	0.921	1.06	0.839	1.01	1.01	0.895	1.09	0.97	0.954	0.997	0.982	0.896	0.971	1.06	0.707	1.11	0.951	0.933
CCOC(=O)C1=NOC(c2ccccc2)(c2ccccc2)C1	0.86	1.03	0.971	0.995	0.979	0.926	0.932	0.966	0.974	0.993	0.974	0.974	0.997	0.932	0.956	0.99	1.06	0.944	1.14	0.948
CC(=O)CC(c1ccccc1)c1c(O)c2ccccc2oc1=O (stereo not given)	0.913	1.01	0.93	1.02	0.965	0.952	0.952	1	0.998	0.966	1.01	0.967	0.982	0.963	1.02	0.957	0.943	0.927	0.907	1.01
ClC(COCC(Cl)C(Cl)(Cl)Cl)C(Cl)(Cl)Cl (stereo not given)	0.875	0.969	0.942	1.01	0.952	0.91	0.918	0.967	1.02	1.05	0.976	1.01	0.983	0.92	0.992	1.11	1.08	0.971	0.98	0.932
CN1CCC[C@H]1c1cccnc1	0.753	0.995	0.997	1.04	1	0.984	0.981	1.01	0.951	1.04	0.984	0.99	1.01	0.978	0.98	0.941	0.991	0.989	1.02	0.993
Nc1ccc(O)cc1	0.951	1	1.01	0.998	1.11	1.01	1.03	0.921	1.01	1.01	1.01	1.06	1.01	1.12	1.12	1.08	1.08	1.05	0.954	1.04
CCc1cccc(CC)c1N(COC)C(=O)C(=O)O	0.957	1.03	0.971	1.01	1.03	1.03	1.02	0.989	1.02	1.03	0.981	1.05	0.999	0.948	1.04	0.999	1	1.01	1.02	0.991
CCOC(=O)[C@@H](C)Oc1ccc(Oc2nc3ccc(Cl)cc3o2)cc1	0.975	0.971	0.966	0.983	1.03	1.01	0.929	1	1.03	1.02	1.01	1.03	1	0.876	1.02	0.991	1.03	1.09	0.999	0.971
Cc1cccc(C)c1N(CC(=O)O)C(=O)CS(=O)(=O)[O-].[Na+]	0.891	1.01	0.939	0.998	0.888	1.01	1	0.938	1.05	0.973	0.996	0.973	0.946	0.847	0.941	0.987	0.928	1.01	0.965	0.997
O=C(Nc1ccc(Cl)cc1C(O)c1ccccc1)c1ccncc1 (stereo not given)	1.04	0.985	0.946	1.01	0.878	0.97	0.987	1.01	0.982	0.994	1.04	0.997	0.958	1.12	1.08	0.966	0.943	0.971	0.983	0.979
Nc1cc(Cl)nc(C(=O)O)c1Cl	1.11	1.01	1.04	0.971	1.15	1.03	1.02	1.06	0.952	0.997	1.03	1.04	1.02	1.01	1.03	0.961	1.24	1.05	1.03	1.02
CN(C)C(=O)c1cccnc1S(N)(=O)=O	1.05	1.01	1.04	1.03	1.01	0.988	1.04	1.02	1.05	1.01	1.03	1.05	1.04	1.02	1.02	1.06	1.04	1.02	1.01	1
Clc1ccc(C(c2ccccc2Cl)C(Cl)Cl)cc1 (stereo not given)	1.21	1.01	0.936	0.976	0.856	0.988	0.943	1.03	1	0.847	1.03	1	0.978	0.952	1.01	0.496	1.04	1.02	0.615 (active)	0.976
CCC(C)c1cc([N+](=O)[O-])cc([N+](=O)[O-])c1OC(=O)OC(C)C (stereo not given)	1.05	0.909	0.81	0.892	0.294 (active)	0.875	0.881	0.959	0.945	0.915	0.867	0.911	0.929	1.02	0.611 (active)	0.859	0.951	1.09	0.979	0.929
O=c1cc(Cl)[nH]nc1-c1ccccc1	0.833	1.01	0.967	1.05	0.777	1.02	1.01	0.954	1.07	0.983	0.973	0.956	0.954	0.939	0.995	0.992	0.748	1.02	1.02	0.982
Cc1cccc(C)c1N(C(=O)CCl)C1CCOC1=O (stereo not given)	1.05	0.802	0.993	0.971	1.1	0.647 (active)	0.894	1.04	0.966	0.959	0.889	0.963	1.01	1.09	1.02	0.953	1.01	0.408	0.99	0.981

SMILES	growth AUC [1]	growth AUC [2]	growth AUC [3]	growth AUC [4]	growth AUC [5]	growth AUC [6]	growth AUC [7]	growth AUC [8]	growth AUC [9]	growth AUC [10]	growth AUC [11]	growth AUC [12]	growth AUC [13]	growth AUC [14]	growth AUC [15]	growth AUC [16]	growth AUC [17]	growth AUC [18]	growth AUC [19]	growth AUC [20]
COC(=O)C(Cl)Cc1ccc(Cl)cc1 (stereo not given)	1.01	0.921	0.973	0.99	1.03	1.02	0.921	1.01	0.983	0.936	0.962	0.994	0.971	0.994	0.995	0.891	1.06	0.899	1	0.901
CNC(=O)/C(=N/OC)c1ccccc1COc1cc(C(=O)O)ccc1C	1.01	0.982	1.03	0.979	0.967	0.998	1.01	0.998	0.991	1	0.984	1.05	0.978	0.963	0.949	1.1	0.98	0.987	1.01	0.973
Cc1[nH]n(C)c(=O)c1C(=O)c1ccc(C(F)(F)F)cc1S(C)(=O)=O	0.91	1.06	0.997	1.02	1.01	0.978	1.01	0.977	0.989	1	0.991	1.01	1.08	0.972	1.01	1.02	1.03	1.02	1.04	0.974
COc1cc(OC)nc(Sc2cccc3c2C(=O)OC3C)n1 (stereo not given)	0.871	1.01	0.989	1.04	1.06	0.974	0.97	0.974	0.998	1.03	1	0.984	0.999	1.02	0.965	1.06	1	1.09	0.904	0.968
CCCCCCCCSCCO	1.06	0.954	0.967	1.02	0.918	0.975	1	1.04	0.983	0.949	0.974	0.955	0.936	1.04	0.902	0.94	0.93	1.03	0.915	0.966
O=[N+]([O-])c1ccc(O)cc1	1.02	1.01	0.994	1.01	1.11	1.02	1.01	0.96	1.02	1.05	0.973	1.01	0.994	0.994	0.979	0.985	0.987	1.01	0.99	0.99
COCC(=O)N(c1c(C)cccc1C)C(C)C(=O)O (stereo not given)	1.09	0.998	1	1.01	1.13	1.04	0.997	0.951	0.95	1.08	1.01	1	1.01	1.09	1.15	1.04	1.02	1.01	1.01	1.05
CCOC(=O)C(C)N(C(=O)c1ccccc1)c1ccc(Cl)c(Cl)c1 (stereo not given)	1.07	0.975	0.948	0.963	1.13	0.922	0.89	0.945	1.01	1.02	0.971	1.03	0.991	1.04	1.02	0.935	1.03	0.985	0.733 (active)	0.939
CCCCOC(=O)C(C)Oc1ccc(Oc2ccc(C(F)(F)F)cn2)cc1 (stereo not given)	1.13	1.01	0.977	0.951	1.08	0.959	0.891	0.681 (active)	1.01	0.963	0.987	1.02	1.01	1.09	0.997	0.914	0.985	1.02	0.768	0.961
Cc1cc(C)c(C2=C(O)C3(CCCC3)OC2=O)c(C)c1	1.01	1.01	1.02	1.01	1.08	0.986	0.989	1.04	1.04	1.04	0.981	0.997	1.01	0.996	0.947	1.09	1.02	0.563 (active)	0.622 (active)	1
Br[C@@H]1CC[C@H](Br)[C@H](Br)CC[C@@H](Br)[C@@H](Br)CC[C@H]1Br	1	1.01	0.901	0.999	0.528 (active)	1.01	1.01	0.919	1.02	1	1.05	0.985	1	0.773 (active)	0.974	0.789	0.976	1.08	0.232 (active)	0.351 (active)
O=C(O)CNC(=O)c1cnccc1C(F)(F)F	1.02	1	1.02	0.976	1.07	0.99	1.02	1.06	0.924	0.989	0.96	1.03	1.02	1.01	1.14	0.903	1.11	1.02	1.03	0.992
C=C1C[C@]23C[C@@]1(O)CC[C@H]2[C@@]12C=C[C@H](O)[C@@](C)(C(=O)O1)[C@H]2[C@@H]3C(=O)O	1.24	0.966	0.999	0.921	1.01	1.02	0.947	0.915	0.931	0.95	0.975	0.982	1.01	1.14	0.967	0.921	0.94	0.779	0.778	0.995
CCc1ccc(C(c2ccc(CC)cc2)C(Cl)Cl)cc1	0.859	0.912	0.952	1.02	0.931	0.977	1.02	0.972	1.03	0.901	1.04	1.02	1.01	0.935	0.939	0.938	0.996	1	0.976	0.882
CC(C)CCCCCOC(=O)C(C)Oc1ccc(Cl)cc1Cl (stereo not given)	1.14	1	1.03	0.954	0.966	1.04	0.992	0.969	1.06	1.02	1.01	0.979	1.02	1.21	1.06	0.817	0.962	0.814	0.925	0.9
FC(F)(F)c1cccc(C(c2ccccc2)(c2ccccc2)n2cncn2)c1	0.852	0.02 (active)	0.93	0.92	0.892	0.869	0.877	0.948	1.04	0.924	0.713	0.975	0.959	0.646 (active)	0.899	0.851	1.11	1.03	0.842	0.619 (active)
